Screens as filed in PubChem BioAssay.
The list is not random: actives were taken first. Their share in the collection is about 4%.
HIF-2a block = inhibitors of HIF-2a; 786-0 RCC cells HIF-2a reporter, luciferase luminescence, overnight; inhibition, % at 18.8 µM; 360,000 compounds, 0.72% hits; AID 624352;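 active = inhibition of the luminescence signal of 40% or more relative to plate controls, in a single-dose primary screen at 18.75 µM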
TWEAK Fn14 block = TWEAK-Fn14 signaling inhibition. inhibition, % at 10 µM. TWEAK-stimulated Fn14 reporter cells, luciferase luminescence, 8 h. 360,000 compounds, 2% hits; in the data active = inhibition above about 50%
CF NFkB block = blocks PAF-induced NF-kB reporter in cystic fibrosis cells; KKLEB NF-kB-GFP reporter, GFP fluorescence overnight; inhibition, % at 5 µM; 360,000 compounds, 0.86% hits; AID 588850;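 active = at least 50% inhibition at 5 µM, scaled per plate between neutral and stimulator controls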;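 note: PAF is a Pseudomonas aeruginosa culture filtrate used as stimulus; plate controls were PAF-stimulated DMSO wells for no effect and unstimulated DMSO wells for full effect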
Peg3 promoter = Peg3 promoter activity inhibition | HeLa PEG-Prom luciferase reporter, luminescence, overnight | inhibition, % at 20 µM | 360,000 compounds, 1.7% hits | AID 588405;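 active = inhibition of at least 50% at 20 µM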
KKLEB cytotox = counter-screen for CF NF-kB inhibitors: cytotoxicity. activity change (cytotoxicity), % at 5 µM. KKLEB CF airway cells viability, ATPlite luminescence, overnight; hits give low values; cells stimulated with P. aeruginosa culture filtrate. AID 602141. 360,000 compounds, 0.36% hits;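 active = corrected activity change at or below -50% at 5 µM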
TROY signal inh = blocks TROY-dependent signaling in reporter cells; Q293 LMP1-TROYcd NF-kB luciferase reporter, 4 h; inhibition, % at 10 µM; 360,000 compounds, 0.98% hits;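 active = compounds whose plate-normalised and pattern-corrected inhibition of the luciferase reporter signal at the single screening dose is 50% or more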
Mdm2 MdmX conf = Mdm2/MdmX (human) interaction inhibition, confirmed; SaOS-2 split-luciferase Mdm2/MdmX complementation, luminescence; 740 compounds, 99% hits; inhibition, % at 8 µM; shares compounds with HIF-2a block;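 active = mean inhibition of the luminescence signal across two replicates at or above 26 percent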
Target sequence (O15151 whole entry, looked up): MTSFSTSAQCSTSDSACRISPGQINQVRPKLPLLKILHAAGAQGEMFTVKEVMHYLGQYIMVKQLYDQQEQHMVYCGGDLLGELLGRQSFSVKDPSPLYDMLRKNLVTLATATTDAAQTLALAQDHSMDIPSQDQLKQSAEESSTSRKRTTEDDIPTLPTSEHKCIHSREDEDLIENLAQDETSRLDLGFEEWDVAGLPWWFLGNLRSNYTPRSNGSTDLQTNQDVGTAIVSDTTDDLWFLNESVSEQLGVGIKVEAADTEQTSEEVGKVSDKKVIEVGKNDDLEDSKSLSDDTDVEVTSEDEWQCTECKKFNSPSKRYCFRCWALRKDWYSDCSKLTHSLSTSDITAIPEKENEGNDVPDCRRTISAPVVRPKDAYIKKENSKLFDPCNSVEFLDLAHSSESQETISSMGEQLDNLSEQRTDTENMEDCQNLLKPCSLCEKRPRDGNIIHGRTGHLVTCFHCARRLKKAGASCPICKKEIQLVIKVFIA
Target sequence (Q00987 whole entry, looked up): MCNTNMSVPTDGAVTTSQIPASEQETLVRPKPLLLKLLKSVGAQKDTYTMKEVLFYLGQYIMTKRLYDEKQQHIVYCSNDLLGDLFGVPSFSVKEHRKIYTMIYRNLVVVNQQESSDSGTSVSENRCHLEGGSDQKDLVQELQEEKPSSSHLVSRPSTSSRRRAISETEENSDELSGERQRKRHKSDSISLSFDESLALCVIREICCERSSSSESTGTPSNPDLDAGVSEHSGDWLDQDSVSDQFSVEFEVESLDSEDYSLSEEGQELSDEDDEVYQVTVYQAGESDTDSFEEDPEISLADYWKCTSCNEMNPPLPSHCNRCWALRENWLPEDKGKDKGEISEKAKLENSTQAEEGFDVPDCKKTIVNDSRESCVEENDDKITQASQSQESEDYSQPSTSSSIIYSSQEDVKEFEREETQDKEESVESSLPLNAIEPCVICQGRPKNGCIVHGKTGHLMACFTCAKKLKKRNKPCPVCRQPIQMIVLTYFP
HIF-2a inh conf = HIF-2a inhibition, single concentration confirmation. shares compounds with HIF-2a block. 786-0 RCC cells, HIF-2a luciferase reporter luminescence, overnight. inhibition, % at 18.8 µM. 1,800 compounds, 56% hits. AID 651580;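 active = mean inhibition across four replicates of at least 40 percent at the single tested concentration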
HIF-1a counter = inhibits HIF-1a reporter, a counter-screen for HIF-2a inhibitors. 1,800 compounds, 72% hits. shares compounds with HIF-2a block. inhibition, % at 18.8 µM. MiaPaCa-2 HIF-1a luciferase reporter, desferoxamine, overnight;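 active = mean inhibition of the reporter signal across four replicates at the single tested dose of 50% or more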
An asterisk follows results filed as active; x = not tested or not shown.

SMILES | HIF-2a block | TWEAK Fn14 block | CF NFkB block | Peg3 promoter | KKLEB cytotox | TROY signal inh | HIF-2a inh conf | HIF-1a counter | others
CC/C(=N/NC(=O)c1ccc2c(c1)OCO2)c1ccccc1O | -216 | -25 | -8 | -92 | -3 | -63 | x | x
CCCc1ccc(Oc2coc3cc(OCC(=O)Nc4ccccc4C)ccc3c2=O)cc1 | 9 | -31 | 13 | 14 | -5 | 22 | x | x
COc1ccc(C(C(=O)NC2CCCCC2)N(C(=O)CCl)c2ccc(OC)cc2)cc1 (centres undefined) | 30 | 64* | 72* | 101* | -81* | -8 | x | x | Mdm2 MdmX conf=95*
O=C(C[n+]1cc[nH]c1)c1ccc(Cl)cc1 | 15 | -3 | 17 | 8 | -1 | -8 | x | x
COc1ccc(-c2nc3ccccn3c2NCc2ccc3c(c2)OCO3)cc1 | -174 | -7 | 4 | -162 | -9 | -53 | x | x
CC(=O)NC(CC(=O)NNC(=O)c1cc2ccccc2cc1O)c1ccccc1 (centres undefined) | 15 | 8 | -12 | 12 | 8 | -3 | x | x
COc1ccc(OC)c(NC(=O)c2nc3ccccc3s2)c1 | -72 | -19 | -24 | -71 | 2 | -34 | x | x
O=S(=O)(c1cccc(F)c1)N1CCN(C(=S)NCC2CCCO2)CC1 (centres undefined) | 7 | -2 | 9 | 0 | -16 | 17 | x | x
Cc1sc2ncnc(Nc3ccc(N4CCOCC4)cc3)c2c1-c1ccccc1 | 45* | 25 | 24 | 29 | -14 | 1 | 24 | 79*
CCOc1c(Br)cc(CNc2ccc3c(c2)OCCO3)cc1OC | 43* | 85* | 33 | 33 | -14 | 59* | 40 | 77*
CCCCC(=NCCc1c(C)[nH]c2ccc(OC)cc12)C1=C(O)CC(c2ccccc2)CC1=O (centres undefined) | 41* | 13 | 36 | 28 | 0 | 24 | 23 | 65*
CC(NC(=O)c1ccccc1)c1nnc(SCc2nc3ccccc3c(=O)[nH]2)n1C (centres undefined) | 4 | -9 | -11 | 5 | 11 | -1 | x | x
O=C(Nc1cccc(NC(=O)c2ccccc2Cl)c1)c1ccc([N+](=O)[O-])o1 | 61* | 35 | 78* | 98* | -9 | -5 | 37 | 104*
CCOC(=O)c1ccc(NC(=O)c2nc[nH]c2C(=O)NCC(=O)OC(C)(C)C)cc1 | -9 | -22 | 15 | 27 | -15 | 12 | x | x
COc1cc2ncc(S(=O)(=O)c3ccccc3)c(N3CCC4(CC3)OCCO4)c2cc1OC | 40* | -10 | 17 | 24 | 6 | -3 | 22 | 98*
O=C1NC[C@@H](CCCCN2C[C@H](Cc3ccc(O)cc3)N(CCc3ccc(O)cc3)C(=O)C2=O)N(CC2CCCCC2)C1=O | 4 | 8 | x | x | x | 6 | x | x
O=C(O)C1=NN(c2cc(Cl)c(S(=O)(=O)O)cc2Cl)C(=O)C1 | 3 | 4 | -8 | 2 | 7 | -5 | x | x
CC1=C(C(=O)N(C(C)C)C(C)C)CC(CC(=O)NCc2cccc3ccccc23)C(=O)N1Cc1ccc(F)cc1 (centres undefined) | -6 | -4 | -27 | 13 | -3 | 8 | x | x
COC(=O)Cc1nnc(SCC(=O)Nc2ccccc2)c2ccccc12 | 0 | 12 | 7 | -5 | -5 | -11 | x | x
O=S(=O)(/C=C/C=C/S(=O)(=O)c1ccccc1)c1ccccc1 | 95* | 93* | 92* | 100* | -42 | 46 | 96* | 105*
Cc1ccc(NC(=O)CCC(=O)N/N=C/c2coc3ccccc3c2=O)cc1 | 53* | 11 | 11 | 24 | -5 | 36 | -7 | 16
CCOC(=O)COc1ccc(/C=C/[N+](=O)[O-])c(OCC(=O)OCC)c1 | 75* | -48 | 16 | 106* | -15 | 48 | 7 | 90*
O=C(C#Cc1ccccc1)c1cccc([N+](=O)[O-])c1 | 46* | 48 | 59* | 106* | -17 | 17 | 11 | 86*
Cc1ccc(Cl)cc1NC(=O)c1cc2ccccc2cc1O | -143 | 47 | 51* | 2 | -55* | 52* | x | x | Mdm2 MdmX conf=101*
CCS(=O)(=O)c1ncc(Cl)c(C(=O)Nc2ccc(S(=O)(=O)N(C)c3ccccc3)cc2)n1 | 95* | 100* | 82* | 102* | -97* | 88* | 99* | 99* | Mdm2 MdmX conf=103*
SMILES | HIF-2a block | TWEAK Fn14 block | CF NFkB block | Peg3 promoter | KKLEB cytotox | TROY signal inh | HIF-2a inh conf | HIF-1a counter | others
CCOc1ccc(NC(=O)CN(C)C(=O)/C=C/c2ccco2)cc1OCC | -3 | -2 | -16 | 13 | 13 | -7 | x | x
Cc1ccc(C(=O)N/C(=C\c2ccc(-c3ccc(Br)cc3)o2)C(=O)NCCCN(C)C)cc1 | 33 | -279 | 15 | 109* | -19 | -24 | x | x | Mdm2 MdmX conf=103*
CCCc1ccc(-c2cc(C(=O)NN3CCOCC3)c3ccccc3n2)cc1 | -152 | -9 | -50 | -153 | -30 | -52 | x | x
COCCCNC(=O)c1ccc(Cn2c(=O)c3ccccc3n(Cc3ccccc3C)c2=O)cc1 | 13 | 5 | 7 | 34 | -3 | 12 | x | x
CCC(=O)Nc1cccc(C(=O)c2ccc(C)c(C)c2)c1 | 45* | 2 | -3 | -20 | -7 | -10 | 65* | 15
CC1=C(C(=O)OCc2ccc3c(c2)OCO3)C(c2ccc(F)cc2)NC(=O)N1 (centres undefined) | 23 | 87* | 86* | 55* | -32 | 55* | x | x | Mdm2 MdmX conf=97*
CC(C)NC(=O)c1c(O)c2ccccc2[nH]c1=O | -101 | -9 | 0 | -30 | 4 | -35 | x | x | Mdm2 MdmX conf=92*
COc1ccc(C(=O)Oc2ccc(F)cc2C(=O)/C=C/c2ccc(OC)c(OC)c2)cc1 | 4 | 26 | 12 | 19 | -15 | 3 | x | x
O=c1c(N=Nc2ccc(O)cc2)c(-c2ccccc2)[nH]n1-c1ccc([N+](=O)[O-])cc1 | 7 | 4 | 18 | -16 | -34 | -2 | x | x
Cn1nc(C(=O)Nc2cccc(S(N)(=O)=O)c2)c2ccccc2c1=O | -14 | 11 | -26 | 0 | -5 | -37 | x | x
CC(C)CC(=O)/C(=C\c1ccc(Cl)cc1Cl)n1cncn1 | 94* | 106* | 86* | 105* | -81* | 74* | 94* | 107*
CCC(=O)Nc1cccc(C(=O)/C=C/c2ccccc2)c1 | 44* | 65* | 3 | 102* | -10 | 8 | -46 | 101*
Cc1ccc(NC(=O)c2nc[nH]c2C(=O)NCCCCCNC(=O)OC(C)(C)C)cc1 | 1 | 5 | 24 | 29 | -7 | 4 | x | x
